Reference: PubChem BioAssay (EPA / NIEHS)
Values joined by “and” are separate entries in the source; they are usually repeats but may differ in a detail not shown here. Identical values can stand only once. Results filed as inconclusive are left out. Active and inactive are the calls of the source. The calls were made as follows, unless noted: active = hit-call score of the fitted dose curve at least 0.9, where 1 is the maximum; inactive = score below 0.9.

Key:
CD69, CD69 (gene 969) = test: BSK_LPS_CD69: BioMAP Diversity Plus: LPS Assay for CD69 Biomarker Activity (AID 2284303); settings: primary human HUVEC with PBMC
In short: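 CD69 surface levels were read by ELISA after 24 h chemical treatment of an LPS-stimulated HUVEC plus PBMC co-culture; positive-direction fit against DMSO vehicle.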

IYD (gene 389434) = test: CCTE_GLTED_hIYD: CCTE's human Iodotyrosine Deiodinase (xIYD) Inhibition Assay, Great Lakes Toxicology and Ecology Division (GLTED) Lab (AID 2284317; active = hit-call score of the fitted dose curve at least 0.9, where 1 is the maximum;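 also: cell-free human IYD enzyme made in baculovirus insect cells; iodide freed from monoiodotyrosine measured by cerium arsenite color change at 420 nm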)
In short: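 In the IYD assay, iodide released from MIT by insect-cell-expressed human enzyme was quantified after 3 h via Sandell-Kolthoff rate at 420 nm, with plate-wise normalization to MNT and solvent controls.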

SERPINA7 (gene 6906) = test: CCTE_GLTED_hTBG: CCTE's human Thyroxine-binding Globulin (TBG) Inhibition Assay, Great Lakes Toxicology and Ecology Division (GLTED) Lab (AID 2284343; active = hit-call score of the fitted dose curve at least 0.9, where 1 is the maximum;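 also: active chemicals lower fluorescence versus DMSO baseline by displacing probe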)
In short: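 Cell-free displacement of the fluorescent probe ANSA from human thyroxine-binding globulin after 2 h exposure. Read-out at ex 380/em 475 nm; DMSO baseline.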

[1] = CCTE_Deisenroth_5AR_NBTE_donor: CCTE's 5alpha-reductase NanoBRET Target Engagement Assay […], Deisenroth Lab (AID 2284319); settings: actives raise or lower the signal
In short: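 In this secondary endpoint, donor luminescence from SRD5A2-NanoLuc in transfected HEK293T flags artifacts. Test chemical (10 nM - 29.9 uM) is present five hours, tracer the last two; mock-tracer wells run plate-matched; data fitted bidirectionally against DMSO.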

SRD5A2 (gene 6716) = test: CCTE_Deisenroth_5AR_NBTE_ratio: CCTE's 5alpha-reductase NanoBRET Target Engagement Assay - Ratio, Deisenroth Lab (AID 2284322); settings: actives raise or lower the signal
In short: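 HEK293T cells transiently expressing an SRD5A2-NanoLuc fusion (20 h post-transfection) were exposed to test chemical (10 nM - 29.9 uM, 8 points) for 3 h, then testosterone tracer for a further 2 h. Acceptor/donor BRET ratio was fitted bidirectionally against DMSO baseline.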

[2] = IUF_NPC2b_neuronal_migration_120hr: Leibniz Research Institute for Environmental Medicine (IUF) 120-hour Neural Progenitor Cell Migration Assay for Neuron Migration (NPC2b) (AID 2284300)
In short: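 TUBB3-positive neurons are imaged after 120 h of differentiation, and their mean distance from the sphere edge is normalised to radial glia migration. Single 0.3 mm fetal hNPC spheres on poly-D-lysine/laminin received 7 compound concentrations, ≤0.1% DMSO, refreshed at day 3.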

[3] = IUF_NPC3_neuronal_differentiation_120hr: Leibniz Research Institute for Environmental Medicine (IUF) 120-hour Neuronal Differentiation Assay (NPC3) (AID 2284301)
In short: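 Value is percent TUBB3-positive neurons among Hoechst-stained nuclei in the migration area, scored by trained CNN after 120 h differentiation. Primary hNPC spheres on poly-D-lysine/laminin, N2 medium, continuous dosing from day 0, half-refeed day 3; DMSO reference.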

[4] = IUF_NPC4_neurite_length_120hr: Leibniz Research Institute for Environmental Medicine (IUF) 120-hour Neuronal Morphology Assay for Neurite Length (NPC4) (AID 2284302)
In short: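 Neurite length, the mean in um across TUBB3-stained neurons, is derived by skeletonization of high-content images after 120 h differentiation. Compound exposure, 7 concentrations plus solvent control, ran from plating of hNPC spheres on poly-D-lysine/laminin, with medium half-replaced on day 3.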

[5] = IUF_NPC5_oligodendrocyte_differentiation_120hr: Leibniz Research Institute for Environmental Medicine (IUF) 120-hour Oligodendrocyte Differentiation Assay (NPC5) (AID 2284304; active = hit-call score of the fitted dose curve at least 0.9, where 1 is the maximum;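 also: primary human fetal neural progenitor spheres plated to migrate and differentiate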)
In short: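 Oligodendrocyte differentiation scored as O4-positive cells, found by CNN image analysis, as percent of Hoechst-stained nuclei in the migration area. Scoring followed 5 days of exposure of plated hNPC neurospheres differentiating in DMEM/F12 N2 medium at 37C, with compound refreshed at day 3.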

[6] = IUF_NPC2-5_cytotoxicity_72hr: Cytotoxicity Assessment at 72 hours in the Leibniz Research Institute for Environmental Medicine (IUF) Neural Progenitor Cell Migration and Differentiation Assay for Cytotoxicity (NPC2-5) (AID 2284306; active = hit-call score of the fitted dose curve at least 0.9, where 1 is the maximum;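 also: LDH release into supernatant measured by resorufin fluorescence marking membrane damage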)
In short: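 Membrane-integrity cytotoxicity at 72 h, read as LDH-driven resorufin fluorescence in supernatant. hNPC spheres from fetal cortex differentiate on coated plates in N2 medium, 37C, 5% CO2; seven serial compound concentrations plus solvent control (DMSO ≤0.1%).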

[7] = IUF_NPC2-5_cytotoxicity_120hr: Cytotoxicity Assessment at 120 hours in the Leibniz Research Institute for Environmental Medicine (IUF) Neural Progenitor Cell Migration and Differentiation Assay (NPC2-5) (AID 2284307; active = hit-call score of the fitted dose curve at least 0.9, where 1 is the maximum)
In short: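 Membrane-integrity loss measured as LDH activity in medium supernatant via resazurin-to-resorufin fluorescence after 120 h exposure. hNPC spheres from GW 16-19 fetal cortex differentiated on poly-D-lysine/laminin, 37C, medium half-refreshed day 3; seven concentrations, DMSO max 0.1%.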

[8] = IUF_NPC2-5_cell_number_120hr: Cell Number Assessment at 120 hours in the Leibniz Research Institute for Environmental Medicine (IUF) Neural Progenitor Cell Migration and Differentiation Assay (NPC2-5) (AID 2284308);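 also: count of Hoechst-stained nuclei in migration zone around plated human neural progenitor spheres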
In short: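 Counting of all Hoechst-stained nuclei in the migration area at 120 h, versus DMSO control. Primary hNPC spheres differentiated on poly-D-lysine/laminin in N2 medium at 37C, dosed from day 0 (7 concentrations, DMSO ≤0.1%), half-refed day 3.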

[9] = IUF_NPC2-5_viability_120hr: Viability Assessment at 120 hours in the Leibniz Research Institute for Environmental Medicine (IUF) Neural Progenitor Cell Migration and Differentiation Assay (NPC2-5) (AID 2284312)
In short: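 Alamar blue resorufin fluorescence read after 5 days of differentiation, with compound present from day 0 and replenished at day 3. Primary hNPC spheres on laminin-coated plates, 37C; seven concentrations plus solvent control, fitted against DMSO.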

[10] = CCTE_Mundy_HCI_iCellGluta_NOG_NeuriteLength: CCTE's Neurite Outgrowth Assay in iCellGluta cells for Neurite Length, Mundy Lab (AID 2284318; active = hit-call score of the fitted dose curve at least 0.9, where 1 is the maximum)
In short: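 Automated high-content imaging of betaIII-tubulin (Alexa Fluor-488) and Hoechst-stained cells gave neurite length, normalized to the DMSO baseline.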

[11] = IUF_NPC1_cytotoxicity_72hr: Cytotoxicity Assessment at 72 hours in the Leibniz Research Institute for Environmental Medicine (IUF) Neural Progenitor Cell Proliferation Assay (NPC1) (AID 2284332; active = hit-call score of the fitted dose curve at least 0.9, where 1 is the maximum;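 also: rising LDH signal means more cytotoxicity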)
In short: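 Cytotoxicity by LDH membrane-integrity assay on medium supernatants, fluorescence via resazurin reduction, after 3-day single exposure of primary hNPC spheres at 37C, pH 7.2-7.6 with growth factors. Fitted upward against baseline.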

[12] = CCTE_Mundy_HCI_iCellGluta_NOG_NeuriteCount: CCTE's Neurite Outgrowth Assay in iCellGluta cells for Neurite Count, Mundy Lab (AID 2284342; active = hit-call score of the fitted dose curve at least 0.9, where 1 is the maximum;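 also: chemical exposure about 48 hours starting 2 hours after plating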)
[13] = CCTE_Padilla_ZF_Score.Craniofacial: CCTE's 144 Hour Post-fertilization zebrafish Assay Score for Craniofacial Malformation, Padilla Lab (AID 2284405)
In short: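 Craniofacial defects were scored at 6 dpf by two blinded observers using stereomicroscopy. Exposure of wild-type embryos began at 6–8 hpf in sealed wells of 10% Hanks' solution at 26C, with chemical removed by rinsing at 5 dpf.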

[14] = IUF_NPC4_neurite_area_120hr: Leibniz Research Institute for Environmental Medicine (IUF) 120-hour Neuronal Morphology Assay for Neurite Area (NPC4) (AID 2284305; active = hit-call score of the fitted dose curve at least 0.9, where 1 is the maximum)
In short: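 Neurite area (pixels, nuclei excluded) of TUBB3-positive neurons from hNPC spheres differentiating 5 days under continuous exposure at 37 C, 5% CO2. High-content imaging; loss of signal versus DMSO control across 7 concentrations.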

[15] = CCTE_Mundy_HCI_iCellGluta_NOG_NeuronCount: CCTE's Neurite Outgrowth Assay in iCellGluta cells for Neuron Count, Mundy Lab (AID 2284340; active = hit-call score of the fitted dose curve at least 0.9, where 1 is the maximum;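 also: cells fixed about 48 h after compound addition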)
In short: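 Neuron count read by automated high-content imaging of Hoechst 33342 and betaIII-tubulin/Alexa Fluor-488 labelling in human iPSC glutamatergic neurons. Activity fitted relative to DMSO.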

[16] = TAMU_PeakParms_SingleDonor1434_Asystole: Texas A&M University (TAMU) 1.5-hr Human Induced Pluripotent Stem Cell (iPSC)-derived Cardiomyocytes Calcium (Ca+2) Flux Assay for Cardiotoxicity: Asystole (quiescence of beating) (AID 2284328; active = hit-call score of the fitted dose curve at least 0.9, where 1 is the maximum)
In short: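 Average Ca2+-flux peak frequency (beats/s) was recorded in single-donor iPSC-derived cardiomyocytes after 90 min exposure (0.2–100 uM final, 0.5% DMSO). Asystole POD set as EC95 against DMSO, no preprocessing.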

CO[Si](OC)(OC)c1ccccc1
outcome (CD69, CD69 (gene 969)): inactive

CCCCCCCC/C=C\CCCCCCCC(=O)OCCO
AC50 (IYD (gene 389434)): 128 µM (active)

CN(C)c1ccc(N=Nc2ccccc2C(=O)O)cc1
AC50 (SERPINA7 (gene 6906)): 25.6 µM (active)

CCCCCCCC[N+](C)(CCCCCCCC)CCCCCCCC
AC50 (IYD (gene 389434)): 27.2 µM (active) | AC50 [1]: 11.4 µM (active) | AC50 (SRD5A2 (gene 6716)): 20.1 µM (active)

CCCCC(CC)COCC1CO1 (configuration not stated)
outcome (CD69, CD69 (gene 969)): inactive

C1CN(SSN2CCOCC2)CCO1
outcome [1]: inactive | outcome (SRD5A2 (gene 6716)): inactive

O=C(Nc1cccc(C(F)(F)F)c1)c1cc(Br)cc(Br)c1O
AC50 (IYD (gene 389434)): 100 µM (active)

C=C[Si](OC(C)=O)(OC(C)=O)OC(C)=O
outcome (CD69, CD69 (gene 969)): inactive

CC(C)(C)c1ccc(OC(=O)c2ccccc2O)cc1
AC50 (SERPINA7 (gene 6906)): 1.69 µM (active)

CC1(C)S[C@@H]2[C@H](NC(=O)COc3ccccc3)C(=O)N2[C@H]1C(=O)O
outcome [2]: inactive | outcome [3]: inactive | outcome [4]: inactive | outcome [5]: inactive | outcome [6]: inactive | outcome [7]: inactive | outcome [8]: inactive | outcome [9]: inactive | outcome [10]: inactive | outcome [11]: inactive | outcome [12]: inactive

CCCCCCCCCCCCCOP(=O)(O)O
AC50 (IYD (gene 389434)): 40.2 µM (active) | AC50 (SERPINA7 (gene 6906)): 2.24 µM (active)

CCN(CCC#N)c1ccc(N=Nc2c(Cl)cc([N+](=O)[O-])cc2Cl)cc1
AC50 (IYD (gene 389434)): 152 µM (active) | outcome [1]: inactive | AC50 (SRD5A2 (gene 6716)): 10 µM (active)

O=c1cc(-c2ccccc2)oc2ccccc12
AC50 (SERPINA7 (gene 6906)): 18.5 µM (active)

CCOC(=O)Cc1cccc2ccccc12
AC50 (SERPINA7 (gene 6906)): 13.4 µM (active)

CC=CC(F)(F)C(F)(F)C(F)(F)F
outcome [13]: inactive

CCCCCCCC/C=C\CCCCCCCC(=O)O
AC50 (IYD (gene 389434)): 41 µM (active) | outcome [1]: inactive | outcome (SRD5A2 (gene 6716)): inactive | AC50 (SERPINA7 (gene 6906)): 8.56 µM (active)

CCOC(=O)c1ccccc1C(=C1C=C(Br)C(=O)C(Br)=C1)c1cc(Br)c(O)c(Br)c1
AC50 (CD69, CD69 (gene 969)): 8.66 µM (active) and 7.45 µM (active)

CCCc1ccc(OC)cc1
outcome [1]: inactive | outcome (SRD5A2 (gene 6716)): inactive

Oc1ccc(Cl)cc1Cc1cc(Cl)ccc1O
AC50 (IYD (gene 389434)): 100 µM (active) | outcome [1]: inactive | AC50 (SRD5A2 (gene 6716)): 29 µM (active) | AC50 (SERPINA7 (gene 6906)): 0.072 µM (active)

CC(C)(C)c1ccc(-c2ccc(C(C)(C)C)cc2)cc1
outcome (IYD (gene 389434)): inactive

CN(C)c1ccc(C(=N)c2ccc(N(C)C)cc2)cc1
outcome [1]: inactive | AC50 (SRD5A2 (gene 6716)): 22.6 µM (active)

CCCCC/C=C\C/C=C\CCCCCCCC(=O)OC
outcome (IYD (gene 389434)): inactive

Cc1ccc(C(C)c2ccc(C)c(C)c2)cc1C
outcome [1]: inactive | AC50 (SRD5A2 (gene 6716)): 50 µM (active) | AC50 (SERPINA7 (gene 6906)): 1.8 µM (active)

Nc1ncn([C@@H]2O[C@H](CO)[C@@H](O)[C@H]2O)c(=O)n1
outcome [2]: inactive | outcome [3]: inactive | outcome [4]: inactive | outcome [14]: inactive | outcome [6]: inactive | outcome [7]: inactive | outcome [8]: inactive | outcome [9]: inactive | AC50 [10]: 7.87 µM (active) | outcome [11]: inactive | outcome [15]: inactive | outcome [12]: inactive

O=C(O)CCCC[C@@H]1SC[C@@H]2NC(=O)N[C@@H]21
outcome [16]: inactive

FC(F)=C(F)OC(F)(F)C(F)(F)C(F)(F)F
outcome [13]: inactive

CC1=NN(c2cc(S(=O)(=O)O)ccc2Cl)C(=O)C1N=Nc1ccccc1 (configuration not stated)
outcome [1]: inactive | AC50 (SRD5A2 (gene 6716)): 10 µM (active) | outcome (SERPINA7 (gene 6906)): inactive

Nc1ccc(N)c(Cl)c1
AC50 (CD69, CD69 (gene 969)): 4.71 µM (active) and 1.81 µM (active)

O=C1CCCN1CCO
outcome (CD69, CD69 (gene 969)): inactive

COC(=O)c1c(C)cc(O)c(C)c1O
outcome [1]: inactive | outcome (SRD5A2 (gene 6716)): inactive

O=C(C=Cc1ccccc1)OCc1ccccc1
AC50 (SERPINA7 (gene 6906)): 25.7 µM (active)

O=C(Nc1ccccc1)c1ccccc1O
outcome (IYD (gene 389434)): inactive

CCOC(F)(F)C(F)(F)C(F)(F)C(F)(F)F
outcome [13]: inactive

O=C(c1ccc(O)cc1)c1ccc(O)cc1O
outcome (CD69, CD69 (gene 969)): inactive

CC/C=C\C/C=C\C/C=C\CCCCCCCC(=O)O
outcome (IYD (gene 389434)): inactive

CCCCC(CC)CCC(CC(C)C)OS(=O)(=O)O (configuration not stated)
AC50 (SERPINA7 (gene 6906)): 11.1 µM (active)

N[C@H]1C(O)O[C@H](CO)[C@H](O)[C@@H]1O (some centres not stated)
outcome [10]: inactive | outcome [15]: inactive | outcome [12]: inactive

CCO[Si](C)(OCC)OCC
outcome (CD69, CD69 (gene 969)): inactive

O=S(=O)(O)c1ccccc1C=Cc1ccc(-c2ccc(C=Cc3ccccc3S(=O)(=O)O)cc2)cc1
AC50 (IYD (gene 389434)): 100 µM (active)

CN1C(=O)N(C)C(O)C1O (configuration not stated)
outcome (CD69, CD69 (gene 969)): inactive
